Data as given in PubChem BioAssay (Tox21).
Several values for one entry are separate records, joined by “and”; a condition that tells them apart may be missing. Equal entries are not always repeated. Inconclusive results are not listed. Where a call stands in place of a potency, no number is given. Activity calls are given as the source filed them. Unless noted, calls follow the shape of the dose curve; as a rule, active = well fitted curve in the direction sought with a large enough effect in the repeat runs; inconclusive = weak or mixed curves; inactive = no such curve, though single readings can be large; an effect the other way counts as inactive or inconclusive.

How the values were obtained:
[1] = qHTS assay to identify aromatase inhibitors - cell viability counter screen (AID 743084);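 also: cells stimulated with testosterone during compound exposure; nearly all actives have a fitted effect of over 55% in size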
[2] = target: Aryl hydrocarbon receptor (Homo sapiens) (UniProt P35869); test: qHTS assay to identify small molecule that activate the aryl hydrocarbon receptor (AhR) signaling pathway (AID 743085); also: nearly all actives have a fitted effect of over 15% in size; also: potency is read from the fitted curve at half-maximal effect;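 as to activation: HG2L7.5c1 human HepG2 liver cells with stably integrated DRE-driven firefly reporter; series mostly up to about 70 µM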
Aryl hydrocarbon receptor (Homo sapiens), sequence (P35869 whole entry, looked up): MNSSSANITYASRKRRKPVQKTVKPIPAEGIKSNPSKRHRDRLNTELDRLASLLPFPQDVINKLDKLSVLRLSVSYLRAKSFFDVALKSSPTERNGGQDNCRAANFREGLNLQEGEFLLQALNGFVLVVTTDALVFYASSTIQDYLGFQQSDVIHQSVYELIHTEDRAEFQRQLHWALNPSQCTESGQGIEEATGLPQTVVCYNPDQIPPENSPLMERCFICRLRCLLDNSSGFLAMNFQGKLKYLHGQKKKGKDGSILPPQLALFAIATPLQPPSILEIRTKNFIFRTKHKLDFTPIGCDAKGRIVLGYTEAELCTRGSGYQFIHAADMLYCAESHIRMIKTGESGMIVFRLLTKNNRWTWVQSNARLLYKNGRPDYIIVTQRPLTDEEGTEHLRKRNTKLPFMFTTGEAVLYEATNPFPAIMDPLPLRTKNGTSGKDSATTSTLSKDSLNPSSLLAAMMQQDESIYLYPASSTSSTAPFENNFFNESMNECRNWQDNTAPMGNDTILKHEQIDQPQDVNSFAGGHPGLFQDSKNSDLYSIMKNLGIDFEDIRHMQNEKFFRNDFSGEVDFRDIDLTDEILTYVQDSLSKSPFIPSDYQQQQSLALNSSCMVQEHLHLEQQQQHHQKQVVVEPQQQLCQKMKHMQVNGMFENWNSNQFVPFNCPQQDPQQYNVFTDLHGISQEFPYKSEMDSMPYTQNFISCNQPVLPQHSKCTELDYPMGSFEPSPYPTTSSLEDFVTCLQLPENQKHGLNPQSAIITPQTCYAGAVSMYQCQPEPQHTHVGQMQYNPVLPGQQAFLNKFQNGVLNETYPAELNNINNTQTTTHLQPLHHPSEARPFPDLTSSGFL
Summary of the method: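 Compounds were tested in HepG2 hepatocellular carcinoma cells harbouring a stably integrated luciferase gene under control of 20 DREs. Increased reporter signal after 24 h treatment at 37C was taken as AhR activation.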

[3] = qHTS assay to identify small molecule that activate the aryl hydrocarbon receptor (AhR) signaling pathway - cell viability counter screen (AID 743086);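 also: HepG2 liver cells carrying the AhR DRE luciferase reporter; series mostly up to about 70 µM; nearly all actives have a fitted effect of over 45% in size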
Summary of the method: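 HepG2-AhR-luc (HG2L7.5c1) cells, 4000/well, treated 24 h at 37 C with compound; viability measured as CellTiter-Fluor fluorescence after 30 min in the same wells as the luciferase read.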

[4] = target: Peroxisome proliferator-activated receptor gamma (Homo sapiens) (UniProt P37231); test: qHTS assay to identify small molecule agonists of the peroxisome proliferator-activated receptor gamma (PPARg) signaling pathway (AID 743094; active = well fitted activation curve with a large enough effect in the signal ratio in the repeat runs, not every such curve was filed as active; the % refers to the signal ratio)
Peroxisome proliferator-activated receptor gamma (Homo sapiens), sequence (P37231 whole entry, looked up): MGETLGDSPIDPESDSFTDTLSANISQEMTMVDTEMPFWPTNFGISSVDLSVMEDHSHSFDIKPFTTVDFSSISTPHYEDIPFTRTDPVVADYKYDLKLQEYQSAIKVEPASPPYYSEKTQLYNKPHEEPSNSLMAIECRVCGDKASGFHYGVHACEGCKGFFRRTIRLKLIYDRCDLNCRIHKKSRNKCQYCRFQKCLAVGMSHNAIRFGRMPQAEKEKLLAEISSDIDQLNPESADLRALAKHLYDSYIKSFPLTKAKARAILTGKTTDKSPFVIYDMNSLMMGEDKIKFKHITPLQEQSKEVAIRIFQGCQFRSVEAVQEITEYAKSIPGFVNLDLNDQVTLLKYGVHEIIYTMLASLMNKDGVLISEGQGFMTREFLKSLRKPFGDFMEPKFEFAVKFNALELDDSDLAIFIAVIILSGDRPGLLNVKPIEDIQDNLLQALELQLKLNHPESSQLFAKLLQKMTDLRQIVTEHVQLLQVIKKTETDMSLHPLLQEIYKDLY
Summary of the method: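 Cell-based bla reporter, HEK293H background, PPARg-driven UAS. Pre-incubation 5 h, 37C, 5% CO2. Compound 17 h, 37C. Substrate 1 h RT; fluorescence.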

[5] = target: Peroxisome proliferator-activated receptor gamma (Homo sapiens) (UniProt P37231); test: qHTS assay to identify small molecule antagonists of the peroxisome proliferator-activated receptor gamma (PPARg) signaling pathway (AID 743191; calls by dose curve; also: series mostly up to about 63 µM; nearly all actives have a fitted effect of over 30% in size)
Summary of the method: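 GeneBLAzer PPARg UAS-bla HEK293H cells, 5 h post-plating, exposed to compounds 17 h at 37C. LiveBLAzer B/G FRET substrate added for 1 h at room temperature; beta-lactamase reporter read by fluorescence intensity.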

[6] = qHTS assay to identify small molecule antagonists of the peroxisome proliferator-activated receptor gamma (PPARg) signaling pathway - cell viability counter screen (AID 743194); also: nearly all actives have a fitted effect of over 55% in size
Summary of the method: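 Cytotoxicity counter screen in PPARg-bla HEK293H cells, same wells as reporter assay. Compounds plus 50 nM rosiglitazone (final) for 17 h at 37 C, then viability read by CellTiter-Glo luminescence.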

[7] = qHTS assay for small molecule agonists of the antioxidant response element (ARE) signaling pathway (AID 743202; active = well fitted activation curve with a large enough effect in the signal ratio in the repeat runs, not every such curve was filed as active; the % refers to the signal ratio; also: potency is read from the fitted curve at half-maximal effect)
Summary of the method: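 HepG2 ARE-bla cells; 16 h treatment at 37 C; FRET-based beta-lactamase fluorescence read after 2 h substrate incubation at room temperature.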

[8] = qHTS assay for small molecule agonists of the antioxidant response element (ARE) signaling pathway - cell viability counter screen (AID 743203; calls by dose curve; also: nearly all actives have a fitted effect of over 55% in size)
Summary of the method: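 Measured in the same wells as the beta-lactamase ARE reporter, this read-out is CellTiter-Glo luminescence from HepG2 ARE-bla cells given compounds for 16 hrs.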

[9] = qHTS assay for small molecule activators of the heat shock response signaling pathway - cell viability counter screen (AID 743209); also: nearly all actives have a fitted effect of over 50% in size
Summary of the method: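 Same-well multiplex: after 2.5 h room-temperature incubation with LiveBLAzer B/G substrate and fluorescence reading, CellTiter-Glo reagent was added to HSE-bla HeLa cells that had received compound for 5 h at 37 C; luminescence read after 30 min.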

[10] = qHTS assay for small molecule activators of the heat shock response signaling pathway (AID 743210; active = well fitted activation curve with a large enough effect in the signal ratio in the repeat runs, with a control signal flat, not every such curve was filed as active; the % refers to the signal ratio;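 also: HeLa cells with beta-lactamase reporter driven by heat shock elements; series mostly up to about 63 µM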)
Summary of the method: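 Following overnight attachment, HSE-bla HeLa cells received test compounds for 5 h at 37 C; beta-lactamase activity was then detected via FRET substrate fluorescence.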

[11] = qHTS assay to identify small molecule agonists of the peroxisome proliferator-activated receptor delta (PPARd) signaling pathway - cell viability counter screen (AID 743211); also: nearly all actives have a fitted effect of over 55% in size
Summary of the method: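 Counter screen for cytotoxicity run in parallel with the PPARd reporter screen. Beta-lactamase reporter HEK293H cells exposed to compounds 17 h; ATP-based CellTiter-Glo luminescence quantified viability.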

[12] = target: Peroxisome proliferator-activated receptor delta (Homo sapiens) (UniProt Q03181); test: qHTS assay to identify small molecule agonists of the peroxisome proliferator-activated receptor delta (PPARd) signaling pathway (AID 743212; calls by dose curve)
Peroxisome proliferator-activated receptor delta (Homo sapiens), sequence (Q03181 whole entry, looked up): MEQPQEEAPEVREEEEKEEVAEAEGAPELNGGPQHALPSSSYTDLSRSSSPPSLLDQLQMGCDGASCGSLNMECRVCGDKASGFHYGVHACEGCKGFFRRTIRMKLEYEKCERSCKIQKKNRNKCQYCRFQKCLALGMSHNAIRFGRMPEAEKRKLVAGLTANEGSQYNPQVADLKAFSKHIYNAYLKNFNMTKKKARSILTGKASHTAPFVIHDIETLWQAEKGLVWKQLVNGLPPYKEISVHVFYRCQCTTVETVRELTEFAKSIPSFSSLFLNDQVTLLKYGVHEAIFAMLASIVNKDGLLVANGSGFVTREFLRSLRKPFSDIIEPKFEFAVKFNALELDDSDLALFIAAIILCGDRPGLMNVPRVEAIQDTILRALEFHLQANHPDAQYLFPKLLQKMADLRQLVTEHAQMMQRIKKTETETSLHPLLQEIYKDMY
Summary of the method: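 Tox21 library screened in GeneBLAzer PPARd UAS-bla HEK293H cells. After compound treatment at 37 C, a FRET-based beta-lactamase substrate was applied for 2 h and fluorescence recorded.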

[13] = qHTS assay to identify small molecule antagonists of the peroxisome proliferator-activated receptor delta (PPARd) signaling pathway - cell viability counter screen (AID 743213); also: nearly all actives have a fitted effect of over 50% in size
Summary of the method: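 Cytotoxicity counter screen: CellTiter-Glo luminescence read 30 min after addition, in the same wells as the reporter assay. There, PPARd UAS-bla HEK293H cells (3000/well) were treated 17 h at 37 C with compound and 300 nM L165041.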

[14] = target: Peroxisome proliferator-activated receptor delta (Homo sapiens) (UniProt Q03181); test: qHTS assay to identify small molecule antagonists of the peroxisome proliferator-activated receptor delta (PPARd) signaling pathway (AID 743215; active = well fitted inhibition curve with a large enough effect in the signal ratio in the repeat runs, not every such curve was filed as active; the % refers to the signal ratio;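 also: cells stimulated with agonist L165041 at 300 nM final during compound exposure; series mostly up to about 62 µM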)
Summary of the method: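 Fluorescence from cleaved LiveBLAzer B/G FRET substrate (2 h, room temperature) reports PPARd-driven beta-lactamase in HEK293H UAS-bla cells. Cells had been treated 17 h at 37 C with compound plus 300 nM final L165041.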

[15] = target: Bile acid receptor (Homo sapiens) (UniProt Q96RI1); test: qHTS assay to identify small molecule antagonists of the farnesoid-X-receptor (FXR) signaling pathway (AID 743217; active = well fitted inhibition curve with a large enough effect in the signal ratio in the repeat runs, not every such curve was filed as active; the % refers to the signal ratio)
Bile acid receptor (Homo sapiens), sequence (Q96RI1 whole entry, looked up): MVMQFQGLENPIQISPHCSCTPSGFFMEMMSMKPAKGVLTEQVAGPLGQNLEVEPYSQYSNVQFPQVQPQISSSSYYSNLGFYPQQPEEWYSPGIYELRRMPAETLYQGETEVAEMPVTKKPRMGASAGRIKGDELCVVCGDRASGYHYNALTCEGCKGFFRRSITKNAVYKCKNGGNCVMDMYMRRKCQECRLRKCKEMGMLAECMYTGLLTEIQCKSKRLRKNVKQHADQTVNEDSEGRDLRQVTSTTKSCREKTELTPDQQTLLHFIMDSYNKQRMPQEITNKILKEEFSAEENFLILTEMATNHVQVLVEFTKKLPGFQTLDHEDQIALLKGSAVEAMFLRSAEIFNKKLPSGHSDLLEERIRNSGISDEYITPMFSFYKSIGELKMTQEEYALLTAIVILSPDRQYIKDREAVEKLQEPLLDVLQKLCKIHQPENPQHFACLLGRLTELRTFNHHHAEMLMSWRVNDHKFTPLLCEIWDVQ
Summary of the method: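 FRET fluorescence after 2 h room-temperature LiveBLAzer loading gives the readout. Prior step: FXR-bla HEK 293T cells, seeded and incubated 5 h, received test compounds plus 50 uM final CDCA for 16 h at 37 °C.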

[16] = qHTS assay to identify small molecule agonists of the farnesoid-X-receptor (FXR) signaling pathway - cell viability counter screen (AID 743218); also: nearly all actives have a fitted effect of over 45% in size
Summary of the method: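 Readout: CellTiter-Glo luminescence, 30 min RT, multiplexed after the FXR-bla FRET reading. HEK 293T FXR-UAS-bla cells received compound 5 h post-plating and were incubated 16 h at 37 C.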

[17] = target: Bile acid receptor (Homo sapiens) (UniProt Q96RI1); test: qHTS assay to identify small molecule agonists of the farnesoid-X-receptor (FXR) signaling pathway (AID 743220; active = well fitted activation curve with a large enough effect in the signal ratio in the repeat runs, not every such curve was filed as active; the % refers to the signal ratio)
Summary of the method: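 FXR-UAS-bla HEK 293T cells carrying a UAS-driven beta-lactamase reporter were plated for 5 h at 37C/5% CO2, then exposed to DMSO-dissolved Tox21 10K compounds for 16 h at 37C. A LiveBLAzer B/G FRET substrate was loaded for 2 h at room temperature before fluorescence reading.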

[18] = qHTS assay to identify small molecule antagonists of the farnesoid-X-receptor (FXR) signaling pathway - cell viability counter screen (AID 743221; active = well fitted cell-killing curve with a large enough effect in the repeat runs, not every such curve was filed as active; also: nearly all actives have a fitted effect of over 50% in size)
Summary of the method: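 Multiplexed counter screen: viability of FXR-bla HEK 293T cells under agonist stimulation by chenodeoxycholic acid (50 uM, final) and test compound for 16 h at 37 C, measured by CellTiter-Glo luminescence in the reporter wells.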

[19] = target: Vitamin D3 receptor (Homo sapiens) (UniProt P11473); test: qHTS assay to identify small molecule agonists of the vitamin D receptor (VDR) signaling pathway (AID 743222; calls by dose curve)
Vitamin D3 receptor (Homo sapiens), sequence (P11473 whole entry, looked up): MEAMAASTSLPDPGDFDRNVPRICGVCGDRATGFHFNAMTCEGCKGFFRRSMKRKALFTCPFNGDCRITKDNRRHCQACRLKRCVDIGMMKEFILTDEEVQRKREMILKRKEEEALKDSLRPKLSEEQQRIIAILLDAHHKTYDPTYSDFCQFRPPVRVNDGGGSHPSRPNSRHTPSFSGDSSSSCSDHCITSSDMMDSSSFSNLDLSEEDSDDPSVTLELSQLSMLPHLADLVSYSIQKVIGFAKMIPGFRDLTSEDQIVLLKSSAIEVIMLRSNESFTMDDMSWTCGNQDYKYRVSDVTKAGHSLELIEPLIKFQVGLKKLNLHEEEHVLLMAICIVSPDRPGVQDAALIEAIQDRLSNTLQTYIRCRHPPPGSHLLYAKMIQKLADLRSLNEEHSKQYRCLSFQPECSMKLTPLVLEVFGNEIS
Summary of the method: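 Following 4 h attachment at 37C, VDR-bla cells (2,000 per well) received DMSO-dissolved compounds or controls. After 16 h incubation, LiveBLAzer B/G FRET substrate was added and fluorescence read 2 h later at room temperature.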

[20] = target: Vitamin D3 receptor (Homo sapiens) (UniProt P11473); test: qHTS assay to identify small molecule antagonists of the vitamin D receptor (VDR) signaling pathway (AID 743223; active = well fitted inhibition curve with a large enough effect in the signal ratio in the repeat runs, not every such curve was filed as active; the % refers to the signal ratio)
Summary of the method: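 Cells carrying a VDR-driven beta-lactamase reporter (VDR-bla) were co-treated with compound and 3 nM final 1alpha,25-dihydroxyvitamin D3 for 16 h at 37C; reporter activity was measured as FRET substrate fluorescence after 2 h at room temperature.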

| SMILES | outcome [1] | Potency [2] | outcome [3] | outcome [4] | Potency [5] | outcome [6] | Potency [7] | outcome [8] | outcome [9] | outcome [10] | outcome [11] | outcome [12] | outcome [13] | Potency [14] | outcome [15] | outcome [16] | outcome [17] | outcome [18] | outcome [19] | outcome [20] |
| --- | --- | --- | --- | --- | --- | --- | --- | --- | --- | --- | --- | --- | --- | --- | --- | --- | --- | --- | --- | --- |
| Cc1cc(Cl)ccc1O | inactive | inactive | inactive | inactive | inactive | inactive | inactive | inactive | inactive | inactive | inactive | inactive | inactive | inactive | inactive | inactive | inactive | inactive | inactive | inactive |
| O=c1n(Cl)c(=O)n(Cl)c(=O)n1Cl | inactive | inactive | inactive | inactive | inactive | inactive | inactive | inactive | inactive | inactive | inactive | inactive | inactive | inactive |  | inactive |  |  | inactive | inactive |
| O=c1ccc(=O)[nH][nH]1 | inactive | inactive | inactive | inactive | inactive | inactive | inactive | inactive | inactive | inactive | inactive |  | inactive |  | inactive | inactive | inactive |  | inactive | inactive |
| CCCCCOC(=O)c1ccccc1C(=O)OCCCCC | inactive | inactive | inactive | inactive | inactive | inactive | inactive | inactive | inactive | inactive | inactive |  | inactive |  |  | inactive |  | inactive | inactive | inactive |
| O=NN1CCCCCCC1 | inactive | inactive | inactive | inactive | inactive | inactive | inactive | inactive | inactive | inactive |  |  | inactive |  | inactive | inactive | inactive | inactive |  |  |
| CCCCOC(=O)c1ccccc1C(=O)OCCCC | inactive | inactive | inactive |  | inactive | inactive | inactive | inactive | inactive | inactive | inactive |  | inactive |  |  | inactive |  | inactive | inactive | inactive |
| O=C(NC(=O)c1c(F)cccc1F)Nc1cc(Cl)c(OC(F)(F)C(F)C(F)(F)F)cc1Cl (stereo unspecified) | inactive | inactive | inactive | inactive |  | inactive |  | inactive | inactive | inactive |  |  | inactive |  | inactive | inactive | inactive | inactive | inactive | inactive |
| Cc1cc(-c2cc(C)c(N)c(C)c2)cc(C)c1N | inactive | 1.54 µM (active) and 756 nM (active) | inactive | inactive | inactive | inactive | inactive | inactive | inactive | inactive |  | inactive | inactive | inactive |  | inactive |  |  | inactive | inactive |
| CCC[CH2][Sn]([Cl])([Cl])[Cl] | inactive | inactive | inactive |  | inactive | inactive | 1.1 µM (active) and 2.43 µM (active) | inactive | inactive | inactive | inactive | inactive | inactive | inactive | inactive | inactive | inactive | inactive |  |  |
| Cc1[nH]c(=O)n(C(C)(C)C)c(=O)c1Cl | inactive | inactive | inactive |  | inactive | inactive | inactive | inactive | inactive | inactive | inactive |  | inactive |  | inactive | inactive | inactive | inactive |  |  |
| Nc1ccccc1C(=O)O | inactive | inactive | inactive | inactive | inactive | inactive | inactive | inactive | inactive | inactive |  |  | inactive |  | inactive | inactive | inactive |  | inactive | inactive |
| CN(N=O)c1ccccc1 | inactive | inactive | inactive |  | inactive | inactive | inactive | inactive | inactive | inactive |  | inactive | inactive | inactive | inactive | inactive | inactive | inactive | inactive | inactive |
| CCC12COCN1COC2 | inactive | inactive | inactive | inactive | inactive | inactive | inactive | inactive | inactive | inactive |  | inactive | inactive | inactive |  | inactive |  | inactive | inactive | inactive |
| NCCc1ccc(O)cc1 | inactive | inactive | inactive | inactive | inactive | inactive | inactive | inactive | inactive |  | inactive | inactive | inactive | inactive |  | inactive |  |  |  |  |
| BrCCBr | inactive | inactive | inactive | inactive | inactive | inactive | inactive | inactive | inactive |  | inactive | inactive | inactive | inactive |  | inactive |  |  | inactive | inactive |
| CC(C)OC(=O)Nc1ccccc1 | inactive | inactive | inactive | inactive | inactive | inactive | inactive | inactive | inactive | inactive |  |  | inactive |  |  | inactive |  |  | inactive | inactive |
| CC(C)=C[C@@H]1[C@@H](C(=O)OCc2coc(Cc3ccccc3)c2)C1(C)C | inactive | inactive | inactive |  | inactive | inactive | inactive | inactive | inactive | inactive | inactive | inactive | inactive | inactive |  | inactive | inactive | inactive | inactive | inactive |
